Where “and” joins values, the source holds several entries; their conditions need not be identical. Equal entries are not always repeated. Out of some 5,500 compounds screened, about 2,000 (36%) were called active. Roughly 18% stayed inconclusive and do not appear here. Cut-off read from the data, not from the text of the source: active = normalized growth mostly below about 0.91 (no sharp cut-off); inconclusive = no clear call, values can overlap the other calls; inactive = mostly above about 0.92. The list shows a part of the results.
Assay: chemical genetic growth profiling, strain panel (AID 1159580);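 note: tested at 20 µM; growth read once vehicle control cultures reached saturation at 30 °C; 1 = growth at the plate median or of vehicle wells; lower values mean less growth of the strain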
Conditions: growth OD

Measured: normalized growth

Nc1ccncc1
inactive: S. cerevisiae deletion strains, locus YJR075W, strain HOC1, active compounds read low 1.03 and 1 | S. cerevisiae deletion strains, locus YKL009W, strain mrt4, active compounds read low 1.03 | S. cerevisiae deletion strains, locus YKL068W, active compounds read low 0.988 | S. cerevisiae deletion strains, locus YKL085W, strain MDH1 (second series), active compounds read low 0.995 | S. cerevisiae deletion strains, locus YKL085W, strain MDH1, active compounds read low 0.995 | S. cerevisiae deletion strains, locus YKL160W, strain elf1, active compounds read low 0.994 | S. cerevisiae deletion strains, locus YKL190W, strain CNB1, active compounds read low 1.01 | S. cerevisiae deletion strains, locus YKR001C, strain vps1, active compounds read low 0.931 | S. cerevisiae deletion strains, locus YKR026C, strain gcn3, active compounds read low 0.984 | S. cerevisiae deletion strains, locus YKR091W, strain srl3, active compounds read low 0.987 | S. cerevisiae deletion strains, locus YLL001W, strain dnm1, active compounds read low 0.981 | S. cerevisiae deletion strains, locus YLL026W, active compounds read low 0.999 | S. cerevisiae deletion strains, locus YLL041C, strain sdh2, active compounds read low 0.989 | S. cerevisiae deletion strains, locus YLR027C, strain aat2, active compounds read low 0.994 | S. cerevisiae deletion strains, locus YLR039C, strain RIC1, active compounds read low 1 | S. cerevisiae deletion strains, locus YLR058C, strain SHM2, active compounds read low 1.02 | S. cerevisiae deletion strains, locus YLR102C, strain apc9, active compounds read low 0.97 | S. cerevisiae deletion strains, locus YLR113W, strain HOG1, active compounds read low 0.958 | S. cerevisiae deletion strains, locus YLR221C, strain rsa3, active compounds read low 1 | S. cerevisiae deletion strains, locus YLR258W, strain gsy2, active compounds read low 0.987 | S. cerevisiae deletion strains, locus YLR262C, strain YPT6 (second series), active compounds read low 0.971 | S. cerevisiae deletion strains, locus YLR262C, strain YPT6, active compounds read low 1.02 | S. cerevisiae deletion strains, locus YLR268W, strain sec22, active compounds read low 0.921 | S. cerevisiae deletion strains, locus YLR320W, strain mms22, active compounds read low 0.993 | S. cerevisiae deletion strains, locus YLR330W, strain CHS5, active compounds read low 1.01 | S. cerevisiae deletion strains, locus YLR342W, strain FKS1 (second series), active compounds read low 1.02 | S. cerevisiae deletion strains, locus YLR342W, strain FKS1, active compounds read low 0.991 | S. cerevisiae deletion strains, locus YLR357W, strain rsc2, active compounds read low 1.01 | S. cerevisiae deletion strains, locus YLR370C, strain arc18, active compounds read low 0.997 | S. cerevisiae deletion strains, locus YLR371W, strain rom2, active compounds read low 0.976 | S. cerevisiae deletion strains, locus YLR384C, strain iki3, active compounds read low 0.994 | S. cerevisiae deletion strains, locus YLR418C, strain cdc73, active compounds read low 0.935 | S. cerevisiae deletion strains, locus YML016C, strain PPZ1, active compounds read low 1.02 | S. cerevisiae deletion strains, locus YML032C, strain rad52, active compounds read low 0.957 | S. cerevisiae deletion strains, locus YML120C, strain ndi1, active compounds read low 0.998 | S. cerevisiae deletion strains, locus YML124C, strain tub3, active compounds read low 0.977 | S. cerevisiae deletion strains, locus YMR058W, strain fet3, active compounds read low 1 | S. cerevisiae deletion strains, locus YMR078C, strain ctf18, active compounds read low 0.958 | S. cerevisiae deletion strains, locus YMR125W, strain sto1, active compounds read low 0.984 | S. cerevisiae deletion strains, locus YMR129W, active compounds read low 0.993 | S. cerevisiae deletion strains, locus YMR205C, strain PFK2, active compounds read low 0.999 | S. cerevisiae deletion strains, locus YMR223W, strain ubp8, active compounds read low 0.977 | S. cerevisiae deletion strains, locus YMR231W, strain pep5, active compounds read low 0.995 | S. cerevisiae deletion strains, locus YMR263W, strain SAP30, active compounds read low 1.02 and 1.01 | S. cerevisiae deletion strains, locus YMR307W, strain GAS1, active compounds read low 1.01 | S. cerevisiae deletion strains, locus YNL067W, strain RPL9B, active compounds read low 1.01 | S. cerevisiae deletion strains, locus YNL071W, strain lat1, active compounds read low 0.995 | S. cerevisiae deletion strains, locus YNL128W, strain TEP1, active compounds read low 1.02 | S. cerevisiae deletion strains, locus YNL153C, strain GIM3, active compounds read low 1.01 and 1 | S. cerevisiae deletion strains, locus YNL175C, strain NOP13, active compounds read low 1 | S. cerevisiae deletion strains, locus YNL183C, strain NPR1, active compounds read low 0.912 | S. cerevisiae deletion strains, locus YNL197C, strain WHI3, active compounds read low 1.01 | S. cerevisiae deletion strains, locus YNL209W, strain ssb2, active compounds read low 0.993 | S. cerevisiae deletion strains, locus YNL224C, strain SQS1, active compounds read low 0.998 | S. cerevisiae deletion strains, locus YNL233W, strain BNI4, active compounds read low 1 | S. cerevisiae deletion strains, locus YNL248C, strain rpa49, active compounds read low 0.993 | S. cerevisiae deletion strains, locus YNL250W, strain rad50, active compounds read low 0.978 | S. cerevisiae deletion strains, locus YNL271C, strain bni1, active compounds read low 0.942 | S. cerevisiae deletion strains, locus YNL298W, strain CLA4, active compounds read low 0.966 | S. cerevisiae deletion strains, locus YNL307C, strain MCK1, active compounds read low 0.947 | S. cerevisiae deletion strains, locus YNL322C, strain KRE1 (second series), active compounds read low 0.99 | S. cerevisiae deletion strains, locus YNL322C, strain KRE1, active compounds read low 1.01 and 1.02 | S. cerevisiae deletion strains, locus YNR049C, strain mso1, active compounds read low 0.99 | S. cerevisiae deletion strains, locus YNR052C, strain pop2, active compounds read low 0.974 | S. cerevisiae deletion strains, locus YOL006C, strain TOP1, active compounds read low 0.996 | S. cerevisiae deletion strains, locus YOL012C, strain htz1 1.65 | S. cerevisiae deletion strains, locus YOL147C, strain pex11, active compounds read low 0.956 | S. cerevisiae deletion strains, locus YOR001W, strain rrp6, active compounds read low 0.993 | S. cerevisiae deletion strains, locus YOR061W, strain CKA2, active compounds read low 1.02 | S. cerevisiae deletion strains, locus YOR069W, strain VPS5, active compounds read low 1.02 | S. cerevisiae deletion strains, locus YOR070C, strain gyp1, active compounds read low 0.999 | S. cerevisiae deletion strains, locus YOR080W, strain dia2, active compounds read low 0.99 | S. cerevisiae deletion strains, locus YOR083W, strain WHI5 (second series), active compounds read low 0.998 | S. cerevisiae deletion strains, locus YOR083W, strain WHI5, active compounds read low 1 | S. cerevisiae deletion strains, locus YOR106W, strain vam3, active compounds read low 1.01 | S. cerevisiae deletion strains, locus YOR136W, strain idh2, active compounds read low 0.974 | S. cerevisiae deletion strains, locus YOR144C, strain elg1, active compounds read low 0.963 | S. cerevisiae deletion strains, locus YOR184W, strain ser1, active compounds read low 0.904 | S. cerevisiae deletion strains, locus YOR231W, strain MKK1, active compounds read low 0.968 | S. cerevisiae deletion strains, locus YOR265W, strain rbl2, active compounds read low 0.991 | S. cerevisiae deletion strains, locus YOR270C, strain vph1, active compounds read low 0.98 | S. cerevisiae deletion strains, locus YOR290C, strain snf2, active compounds read low 1 | S. cerevisiae deletion strains, locus YOR316C, strain cot1, active compounds read low 0.973 | S. cerevisiae deletion strains, locus YPL051W, strain arl3, active compounds read low 0.988 | S. cerevisiae deletion strains, locus YPL055C, strain LGE1, active compounds read low 1.07 | S. cerevisiae deletion strains, locus YPL078C, strain atp4, active compounds read low 0.995 | S. cerevisiae deletion strains, locus YPL106C, strain sse1, active compounds read low 1 | S. cerevisiae deletion strains, locus YPL240C, strain hsp82, active compounds read low 0.983 | S. cerevisiae deletion strains, locus YPL241C, strain CIN2, active compounds read low 1.01 | S. cerevisiae deletion strains, locus YPL256C, strain CLN2, active compounds read low 0.946 | S. cerevisiae deletion strains, locus YPR119W, strain clb2, active compounds read low 0.947 | S. cerevisiae deletion strains, locus YPR141C, strain kar3, active compounds read low 0.99 | S. cerevisiae deletion strains, locus YPR163C, strain tif3, active compounds read low 0.959 | S. cerevisiae deletion strains, locus YPR167C, strain met16, active compounds read low 0.969 | S. cerevisiae deletion strains, strain wtn01, active compounds read low 0.963 | S. cerevisiae strains, strain wild type, active compounds read low 1.02
